Bioassay records: PubChem BioAssay, National Center for Advancing Translational Sciences (NCATS)
D3 antag: blocks the human D3 dopamine receptor; AID 652054; P35462; D3R cells, DiscoveRx beta-arrestin luminescence, antagonist mode; hits give low values; 360,000 compounds, 2.5% hits; max response, negative = inhibition, %; in the data active = max response below about -50%; inconclusive = no clear call, values can overlap the other calls
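Cells expressing the human receptor were seeded at 1500 cells/well, incubated overnight at 37 degrees C in 5% CO2, then exposed to library compounds with dopamine controls for 90 minutes at 37 degrees C before luminescent detection.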
D1 antag: blocks dopamine activation of the human D1 receptor. P21728. HEK293 TREx D1 cells, calcium flux, dopamine EC80; hits give low values. activity change, negative = inhibition, % at 10 µM. 360,000 compounds, 3.2% hits. AID 504652; in the data active = activity change below about -30%
Target sequence (P21728 whole entry, looked up): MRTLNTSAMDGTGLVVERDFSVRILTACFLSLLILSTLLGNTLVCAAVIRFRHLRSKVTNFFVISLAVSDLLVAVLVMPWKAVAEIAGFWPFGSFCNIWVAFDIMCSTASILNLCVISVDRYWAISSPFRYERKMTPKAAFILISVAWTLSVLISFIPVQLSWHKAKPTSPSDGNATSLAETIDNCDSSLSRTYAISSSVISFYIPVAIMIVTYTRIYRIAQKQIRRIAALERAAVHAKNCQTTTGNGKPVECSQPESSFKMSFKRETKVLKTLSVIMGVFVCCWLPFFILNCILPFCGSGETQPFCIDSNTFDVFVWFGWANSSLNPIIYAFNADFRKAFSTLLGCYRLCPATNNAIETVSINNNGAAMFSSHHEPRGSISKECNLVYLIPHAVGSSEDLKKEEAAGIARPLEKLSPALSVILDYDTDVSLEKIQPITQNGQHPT
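Kinetic fluorescence of a calcium dye serves as the read-out. D1-expressing Hek293 Trex cells, induced overnight at 30 C, are exposed to compound for 180 s before an EC80 dopamine addition, then read 180 s further.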
D1 potentiator: human D1 dopamine receptor positive modulation; P21728; HEK293 TREx D1 cells, calcium flux, dopamine EC20 potentiation; potentiation, % at 10 µM; 360,000 compounds, 0.036% hits; AID 504651; in the data active = potentiation above about 30%
ERG-DNA inh: blocks human ERG Ets domain binding to DNA | fluorescence polarization, His-ERG Ets domain / labelled DNA | Potency, µM (doses to about 76.9 µM), hits mostly inhibitors | 370,000 compounds, 0.028% hits | P11308; active = well fitted inhibition curve with a large enough effect in the polarisation, with a control signal flat; inconclusive = small, poorly fitted or top-dose-only effect, or effect the other way, or a change in a side signal; inactive = no such curve, though single readings can be large or run the other way; the % refers to the polarisation;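 note: polarization taken with two DNA probes labelled with fluorescein and Texas red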
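His-tagged ERG Ets domain (1 uM in the protein solution; 300mM KCl, 50mM Tris-HCl, 1mM EDTA, 1mM DTT, pH 7.5) received compound, then a probe mix of 5 nM fluorescein-DNA and 100nM Texas-615-DNA. Fluorescence polarization was read for both dyes.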
DRD3 agonist: D3 dopamine receptor (human) agonism; P35462; D3R DiscoveRx beta-arrestin cells, luminescence, 90 min; max activation, %; 410,000 compounds, 0.58% hits; AID 652048; in the data active = max activation above about 30%
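Agonist-mode cell screen: cells plated at 1500/well and incubated overnight at 37 °C, then exposed to library compounds for 90 min at 37 °C. Detection reagent was added for 30–60 min at room temperature, and luminescence was read.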
D1 ag: activates the human D1 dopamine receptor; P21728; HEK293 T-REx D1 cells, calcium flux, agonist mode; activation, % at 2 µM; 360,000 compounds, 1% hits; in the data active = activation above about 30%
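Agonism was scored from calcium flux recorded over 180 s (1 read/s) after pintool compound addition, following a 10-cycle baseline. Cells were inducible force-coupled HEK293 TREx D1, plated overnight at 30 C and loaded with no-wash calcium dye.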
Hits are given with their value; i = inactive; ? = inconclusive; nt = no result shown. This is a sample that favours compounds with a hit; in the whole collection about 6.1% have one here.

SMILES | D3 antag | D1 antag | D1 potentiator | ERG-DNA inh | DRD3 agonist | D1 ag
CCOC(=O)C1C(=O)NC(c2ccccc2)=NC1c1ccc(Cl)cc1 (stereo unspecified) | i | i | i | i | i | i
CCc1ccccc1NC(=O)c1cc(C)no1 | i | i | i | i | i | i
O=C(O)c1ccccc1Sc1c([N+](=O)[O-])cc(C(F)(F)F)cc1[N+](=O)[O-] | i | i | i | i | i | i
CCOc1ccc(OCCCCn2cnc3ccccc3c2=O)cc1 | i | -42 | i | i | i | i
O=C(CN1C2CCCC1CC(NC(=O)c1ccco1)C2)Nc1ccccc1 (stereo unspecified) | -58.2 | i | i | i | i | i
CC1(C)CC(NC(=S)NC(=O)c2cc(Br)ccc2Cl)CC(C)(C)N1 | i | i | i | i | i | i
CCOc1ccc(NC(=O)CC2C(=O)N(c3ccc(OC)cc3)C(=O)N2CCC2=CCCCC2)cc1 (stereo unspecified) | nt | i | i | i | i | i
CSc1ccc(/C=N/Nc2nc(C)cc(=O)[nH]2)cc1 | i | -30 | i | i | i | i
COC(=O)c1ccc(OCC2c3cc(OC)c(OC)cc3CCN2C(=O)C(C)C)cc1 (stereo unspecified) | nt | i | i | i | i | i
CC(C)C(=O)N1CCN(c2ccc(NC(=O)COc3ccccc3[N+](=O)[O-])cc2)CC1 | i | -31 | i | i | i | i
CSc1cccc(CN2CCN(CCc3ccccc3)C(CCO)C2)c1 (stereo unspecified) | -114 | i | i | i | i | i
COc1ccc(NC(=O)NCCN2CCc3ccccc3C2)cc1 | -83 | i | i | i | i | i
Cc1c(NC(=O)c2ccc(F)cc2)c(=O)n(-c2ccccc2)n1C | i | i | nt | i | i | i
CN1C(=O)/C(=C/c2ccc3c(c2)OCO3)N=C1c1ccccc1 | i | i | i | i | i | i
C=C(C)[C@@H]1CC=C(CN2CCN(Cc3ccccc3)CC2)CC1 | -65 | i | i | i | i | i
Cc1ccnc(NC(=O)c2ccc(C(=O)c3ccccc3)cc2)c1 | -55 | i | i | i | i | i
COc1ccc(-n2nnnc2C(C2CC2)N2CCN(C/C=C/c3ccccc3)CC2)cc1 (stereo unspecified) | -81 | nt | nt | nt | i | nt
O=C(OCC(=O)N1CCCc2ccccc21)c1cccc(S(=O)(=O)N2CCOCC2)c1 | i | i | i | i | i | i
O=[N+]([O-])c1ccc(O)c(NC(=S)Nc2ccccc2)c1 | -78 | nt | i | i | i | i
CCC(C(=O)Nc1nc(C)cs1)c1ccccc1 (stereo unspecified) | i | i | i | i | i | i
C/C(=N\NC(=O)c1nnn(-c2nonc2N)c1-c1ccc2c(c1)OCO2)c1ccc(F)cc1 | i | i | i | i | i | i
CC(C)(C)NC(=O)C(c1ccccc1)N(Cc1cccs1)C(=O)c1csnn1 (stereo unspecified) | i | i | i | i | i | i
COc1ccc2nc(N(Cc3cccnc3)C(=O)c3ccc(Cl)cc3)sc2c1 | nt | nt | i | i | 60 | i
CCP(=O)(c1ccccc1)C(C)(C)O (stereo unspecified) | i | i | i | i | i | i
O=C(NCC1CCCO1)/C(=C\c1cccs1)NC(=O)c1ccccc1 (stereo unspecified) | i | i | i | i | i | i
SMILES | D3 antag | D1 antag | D1 potentiator | ERG-DNA inh | DRD3 agonist | D1 ag
Cc1ccc(OCCSc2nnc(-c3cccs3)o2)cc1 | nt | i | i | i | i | i
COc1cc(C)ccc1OCCCCNCc1ccccc1 | i | i | i | i | i | i
Cn1cc(C(=O)Nc2ccc3c(c2)CCC3)cn1 | i | -30.7 | i | i | i | i
CCN(CC)S(=O)(=O)c1ccc(N2CCOCC2)c(NC(=O)Cc2ccc(Cl)cc2)c1 | i | i | i | i | i | i
Cc1ccc(NC(=O)COc2ccc(N(C)S(=O)(=O)c3ccc(F)cc3)cc2)cc1 | i | i | i | i | i | i
CC1(C)C(c2ccccc2)=[N+]([O-])C2(CCCCC2=O)N1O (stereo unspecified) | i | i | i | i | i | i
COc1ccc(Br)cc1C1CC(=O)N2CN(C)CSC2=C1C#N (stereo unspecified) | i | i | i | i | i | i
c1ccc2[nH]ccc2c1 | nt | nt | nt | nt | 50 | nt
Cc1ccc(C2CC(=O)N3CN(Cc4ccco4)CSC3=C2C#N)cc1 (stereo unspecified) | -59 | i | i | i | i | i
O=C1NC[C@@H](CCCCN2CCN(CCc3ccccc3)C(=O)C2=O)N(CC2CCCCC2)C1=O | i | nt | nt | nt | i | nt
COc1ccc(NC(=O)c2ccco2)c2ccccc12 | i | i | i | i | i | i
COCCOC(=O)C1=C(C)NC(=S)NC1/C=C/c1ccccc1 (stereo unspecified) | i | i | i | i | i | i
CC[n+]1ccc(C)c2cc(P(=O)(c3ccccc3)c3ccccc3)ccc21 | -58 | i | i | i | i | i
O=C(/C=C/c1ccccc1)c1ccccc1 | i | i | i | i | i | i
COc1ccc(NS(=O)(=O)c2ccc(NC(=O)c3ccccn3)cc2)cc1 | i | -39 | i | i | i | i
COc1cccc(C(C(=O)NC2CCCC2)N(Cc2ccco2)C(=O)c2ccco2)c1OC (stereo unspecified) | -65 | -37 | i | i | i | i
CCc1cccc(NC(=O)CCS(=O)(=O)c2ccc3nc(C)sc3c2)c1 | nt | i | i | i | i | i
Cc1cnc(C(=O)OCC(=O)Nc2ccc(Oc3ccccc3)cc2)cn1 | i | -41.2 | i | i | i | i
COC(=O)c1ccccc1N1C(=O)[C@@H]2C(c3ccc(Br)cc3)=NO[C@@H]2C1=O | i | -48 | i | i | i | i
CCCCn1nnnc1C(CCc1ccccc1)N1CCN(C/C=C/c2ccccc2)CC1 (stereo unspecified) | -57.8 | nt | nt | nt | i | nt
O=C(CN1C(=O)c2cccnc2Oc2ccc(Cl)cc21)N1CCOCC1 | i | i | i | i | i | i
CCOc1ccc(NC(=O)NNC(=O)c2cccnc2)cc1 | i | i | i | i | i | i
O=C(CCc1ccccc1)NC(NC(=S)Nc1ccc(Br)cc1)C(Cl)(Cl)Cl (stereo unspecified) | -91 | i | i | nt | i | i
COc1ccc(-n2nnnc2C(c2cc3ccccc3o2)N2CCN(C/C=C/c3ccccc3)CC2)cc1 (stereo unspecified) | -97.5 | nt | nt | nt | i | nt
Cc1ccc(-n2nnnc2SCC(=O)Nc2ccc(N3CCN(C)CC3)cc2)c(C)c1 | i | -60.5 | i | i | i | i
Cn1c(/C(C#N)=C/C2CC=CCC2)nc2ccccc21 (stereo unspecified) | ? | i | i | nt | i | i
CC1(C(=O)NC2CCN(Cc3ccccc3)CC2)CCN1Cc1ccc(OC(F)(F)F)cc1 (stereo unspecified) | -65 | nt | nt | nt | i | nt
